Measured values: PubChem BioAssay AID1159580 (chemical genetic matrix, 2015)
Several values for one entry are separate records, joined by “and”; a condition that tells them apart may be missing. Equal entries are not always repeated. Screen size: about 5,500 compounds; about 2,000 (36%) were called active. Inconclusive results (about 18%) are left out. Cut-off read from the data, not from the text of the source: active = normalized growth mostly below about 0.91 (no sharp cut-off); inconclusive = no clear call, values can overlap the other calls; inactive = mostly above about 0.92. Some of the results follow.

Assay: chemical genetic growth profiling, strain panel (AID 1159580);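 note: tested at 20 µM; growth read once vehicle control cultures reached saturation at 30 °C; 1 = growth at the plate median or of vehicle wells; lower values mean less growth of the strain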
Conditions: S. cerevisiae deletion strains, growth OD

Measured: normalized growth

CN1CCCN=C1COC(=O)C(O)(c1ccccc1)C1CCCCC1 (stereo unspecified)
inactive: locus YAL013W, strain DEP1, active compounds read low 1.01 | locus YAL021C, strain ccr4, active compounds read low 1 | locus YAL026C, strain drs2, active compounds read low 0.993 | locus YAL030W, strain snc1, active compounds read low 0.996 | locus YBL061C, strain skt5, active compounds read low 0.987 | locus YBR009C, strain hhf1, active compounds read low 0.994 | locus YBR021W, strain FUR4, active compounds read low 1.03 | locus YBR023C, strain chs3, active compounds read low 0.987 | locus YBR171W, strain sec66, active compounds read low 0.993 | locus YBR229C, strain ROT2, active compounds read low 1.01 | locus YBR231C, strain swc5, active compounds read low 1 | locus YBR279W, strain paf1, active compounds read low 0.993 | locus YCL011C, strain gbp2, active compounds read low 1 | locus YCL016C, strain dcc1, active compounds read low 0.991 | locus YCL029C, strain bik1, active compounds read low 0.99 | locus YCL061C, strain MRC1, active compounds read low 0.994 | locus YCL069W, strain vba3, active compounds read low 0.997 | locus YCR088W, strain abp1, active compounds read low 0.997 | locus YDL005C, strain med2, active compounds read low 0.98 | locus YDL035C, strain GPR1, active compounds read low 1 | locus YDL040C, strain nat1, active compounds read low 0.998 | locus YDL074C, strain BRE1, active compounds read low 1.01 | locus YDL101C, strain DUN1, active compounds read low 1.01 | locus YDL134C, strain PPH21, active compounds read low 1.02 | locus YDL185W, strain tfp1, active compounds read low 1 | locus YDL192W, strain arf1, active compounds read low 0.999 | locus YDR001C, strain nth1, active compounds read low 0.995 | locus YDR069C, strain doa4, active compounds read low 0.99 | locus YDR101C, strain arx1, active compounds read low 0.968 | locus YDR137W, strain rgp1, active compounds read low 0.99 | locus YDR150W, strain NUM1, active compounds read low 1.01 | locus YDR159W, strain sac3, active compounds read low 1 | locus YDR162C, strain NBP2, active compounds read low 1 | locus YDR195W, strain ref2 0.993 | locus YDR297W, strain sur2, active compounds read low 1 | locus YDR318W, strain mcm21, active compounds read low 0.983 | locus YDR334W, strain swr1, active compounds read low 0.989 | locus YDR335W, strain msn5, active compounds read low 0.997 | locus YDR388W, active compounds read low 0.989 | locus YDR392W, strain spt3, active compounds read low 1 | locus YDR502C, strain sam2, active compounds read low 0.994 | locus YEL003W, strain gim4, active compounds read low 0.997 | locus YEL037C, strain rad23, active compounds read low 0.991 | locus YEL061C, strain CIN8 (second series), active compounds read low 0.999 | locus YEL061C, strain CIN8, active compounds read low 1.01 | locus YER015W, strain faa2, active compounds read low 0.978 | locus YER016W, strain bim1, active compounds read low 0.994 | locus YER110C, active compounds read low 0.991 | locus YER111C, strain swi4, active compounds read low 0.995 | locus YER155C, strain BEM2 (second series), active compounds read low 1.01 | locus YER155C, strain BEM2, active compounds read low 1.03 | locus YER167W, strain BCK2, active compounds read low 1.01 | locus YFR010W, strain ubp6, active compounds read low 1.01 | locus YGL078C, strain dbp3, active compounds read low 0.987 | locus YGL086W, strain mad1, active compounds read low 0.992 | locus YGL167C, strain pmr1, active compounds read low 0.987 | locus YGL173C, strain kem1, active compounds read low 0.987 | locus YGL227W, strain vid30, active compounds read low 0.993 | locus YGL240W, strain doc1, active compounds read low 1 | locus YGL248W, strain PDE1, active compounds read low 1.01 | locus YGL253W, strain hxk2, active compounds read low 0.998 | locus YGR078C, strain PAC10, active compounds read low 0.991 | locus YGR135W, strain pre9, active compounds read low 0.978 | locus YGR229C, strain SMI1, active compounds read low 0.99 | locus YGR252W, strain gcn5, active compounds read low 1.05 | locus YHR013C, strain ard1, active compounds read low 0.981 | locus YHR027C, strain rpn1, active compounds read low 0.991 | locus YHR030C, strain SLT2, active compounds read low 1.01 and 0.997 | locus YHR079C, strain IRE1 (second series), active compounds read low 0.988 | locus YHR079C, strain IRE1, active compounds read low 1.01 | locus YHR094C, strain hxt1, active compounds read low 0.985 | locus YHR129C, strain ARP1, active compounds read low 1.02 | locus YHR142W, strain chs7, active compounds read low 0.998 | locus YHR200W, strain rpn10, active compounds read low 0.993 | locus YIL066C, strain RNR3, active compounds read low 1 | locus YIL073C, strain SPO22, active compounds read low 0.999 | locus YIL125W, strain kgd1, active compounds read low 0.998 | locus YIR030C, strain dcg1, active compounds read low 0.985 | locus YJL092W, strain hpr5, active compounds read low 0.997 | locus YJL095W, strain BCK1 (second series), active compounds read low 0.998 | locus YJL095W, strain BCK1, active compounds read low 1 and 1.01 | locus YJL115W, strain asf1, active compounds read low 0.986 | locus YJL129C, strain trk1, active compounds read low 1.02 | locus YJL134W, strain LCB3, active compounds read low 1.01 | locus YJL154C, strain vps35, active compounds read low 0.996 | locus YJL166W, strain qcr8, active compounds read low 0.99 | locus YJL168C, strain set2, active compounds read low 0.992 | locus YJL187C, strain SWE1 (second series), active compounds read low 1.01 | locus YJL187C, strain SWE1, active compounds read low 0.999 | locus YJR043C, strain POL32, active compounds read low 1 | locus YJR066W, strain TOR1, active compounds read low 0.952
